# Several values for one entry are separate records, joined by “and”; a condition that tells them apart may be missing. Equal entries are not always repeated. Records with an inconclusive call do not appear. Some compounds were tested as several samples or in several runs, with calls that do not always agree. Activity calls are given as the source filed them.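 How the source made its calls, unless noted: active means normalized viability below 100% at a tested concentration; inactive means the rest.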
# Legend:
# [1] = stimulators of nuclear beta-catenin in C2C12, primary screen, imaging, WNT3A-conditioned medium, mouse C2C12, NPC library (AID 1117326; in the data active means nuclear beta-catenin stimulation mostly above about 4.2%, no sharp cut-off; inactive means mostly below about 10%); details: stronger effect = higher value
# [2] = stimulators of insulin release from INS-1E, primary screen, cell-based, 5 mM glucose, NPC library (AID 1117329;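 active means compound raises insulin release from rat beta cells at 5 mM glucose, no numeric limit stated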); details: rat INS-1E insulin secretion, at 10 µM, stronger effect = higher value
# [3] = growth inhibition of GSK3B-pretreated HCT116 cells – cell-based, CellTiter-Glo, 0.2 to 20 µM (AID 1117336;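 active means compounds lowering colon cancer cell viability after pretreatment blocking the GSK3B kinase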); details: HCT116 viability after GSK3B inhibitor, at 20 µM, stronger effect = higher value
# [4] = inhibition of endothelial tube formation, primary screen, imaging, VEGF stimulated, CD31 staining, tube area, NPC library (AID 1117340;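 active means compound that reduces growth-factor-driven endothelial tube area in a mixed cell culture, no cutoff stated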); details: VEGF-stimulated ADSC/ECFC co-culture, at 10 µM, stronger effect = higher value
# [5] = glucagon-like peptide 1 release enhancers, primary assay, NCI-H716 cell line, NPC library (AID 1117341;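 active means compound raises GLP1 secretion from the human gut endocrine cells, with no numeric limit stated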); details: NCI-H716 cells, at 10 µM, stronger effect = higher value
# [6] = HCT116 colon cancer cell growth inhibition, primary screen, CellTiter-Glo luminescence, NPC library (AID 1117342;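 active means compounds that lower survival of HCT116 colon cancer cells in the luminescence readout, no numeric limit stated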); details: at 20 µM (top of the series)
# [7] = CellTiter-Glo luminescent readout of SW480 viability loss, NPC library primary (AID 1117343;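 active means compounds that lower viability of the colon cancer cells in the luminescence readout, with no numeric limit stated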); details: CellTiter-Glo luminescence; at 20 µM (top of the series) unless noted
# [8] = decreased DLD-1 cellular survival, CellTiter-Glo luminescent readout, NPC compound collection, primary HTS (AID 1117346;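 active means compounds that lower survival of DLD-1 colon cancer cells in the luminescence readout, no cutoff given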); details: DLD-1 viability, CellTiter-Glo luminescence; at 20 µM (top of the series)
# [9] = system: Aerobactin synthetase IucA (Klebsiella pneumoniae); assay: IucA aerobactin synthetase inhibitors, biochemical, Tocris library, absorbance (AID 1345561; call rule not given here;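 further: 100% = enzyme without compound and 0% = no enzyme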); details: purified IucA enzyme assay, absorbance (OD) read-out; stronger effect = lower value;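 tested at 8 µM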
# [10] = sensitizers of A549 cells to miR-34 induction, primary screen, imaging, A549 dox-inducible miR-34, nuclei and caspase counts (AID 1347080;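 active means compounds whose cell count with miR-34 switched on is under 0.7 times the count with it off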); details: A549 miR-34 inducible, Hoechst nuclei count, 48 h
# [11] = viability rescue of complex I mutant cybrids, primary screen, cell-based, galactose medium, ATP luminescence (AID 1645843;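 active means z-score of at least 1.8 in each of two replicates, scored against plate mean and spread of sample wells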;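 further: positive z means more ATP and so rescue of galactose-driven cybrid death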); details: complex I mutant cybrid cells, 72 h, stronger effect = higher value
# [12] = liver-stage malaria parasite growth inhibition, primary screen, cell-based, HepG2, luciferase luminescence, HepG2 viability (AID 624349; in the data active means parasite load remaining mostly below about 12%, no sharp cut-off; inactive means mostly above about 10%;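 further: 100% = mean of DMSO negative control wells on the same plate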); details: P. berghei liver stage in HepG2, luciferase luminescence, concentration not given here; parasite load remaining: stronger effect = lower value; viability: measured here: HepG2 viability without parasites
# [13] = growth inhibition of DIPG glioma cells, dose response, cell-based, SU-DIPG-XVII, MIPE5.0, CellTiter-Glo, qHTS (AID 1347060; cut-off not given, nearly all actives have AC50 up to about 26 µM;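 further: cells exposed to compound for 48 hours before viability readout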); details: SU-DIPG-XVII viability, CellTiter-Glo ATP luminescence
# [14] = growth inhibition of DIPG glioma cells, dose response, cell-based, SU-DIPG-XIII, MIPE4.0, CellTiter-Glo, qHTS (AID 1347061; cut-off not given, nearly all actives have AC50 up to about 37 µM;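 further: cells exposed to compound for 48 hours before readout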); details: SU-DIPG-XIII viability, CellTiter-Glo ATP luminescence
# [15] = SU-DIPG-VI glioma cell viability, MIPE4.0 library, CellTiter-Glo luminescence, qHTS (AID 1347066; cut-off not given, nearly all actives have AC50 up to about 30 µM;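 further: cells exposed to compound for 48 hours before readout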); details: CellTiter-Glo ATP luminescence
# [16] = survival rescue of mitochondrial mutant cells in low glucose, primary screen, MELAS cybrids, Rieske KO mouse fibroblasts, CellTiter-Glo (AID 1508586;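 active means mean z-score across replicates of 1.96 or higher in either the MELAS or the Rieske mutant cell line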;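 further: z relative to plate mean and SD of compound and empty wells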)
# [17] = ovarian cancer cell viability with rucaparib, profiling panel, oncology-focused library, rucaparib conditional (AID 1508598); details: patient-derived ovarian cancer cells, CellTiter-Glo viability, 144 h, stronger effect = lower value
# [18] = stronger effect = lower value, cell number ratio, induced over uninduced
# [19] = measured here: relative caspase fold change +Dox/-Dox
# [20] = measured here: total cells with miR-34 induction, stronger effect = lower value
# [21] = measured here: total cells without miR-34 induction
smiles,measurement,setting,value
NC(=O)n1c(O)c(C(=O)c2cccs2)c2cc(Cl)ccc21,nuclear beta-catenin stimulation,[1]; at 10 µM,-0.2% (inactive)
same,nuclear beta-catenin stimulation,"[1]; stimulation, at 2 µM",-0.7%
same,insulin secretion stimulation,[2],0.2% (inactive)
same,viability decrease,[3],106% (active)
same,tube area decrease,[4],58.6% (active)
same,GLP1 secretion stimulation,[5],-0.5% (inactive)
same,inhibition of viability,[6],102% (active)
same,viability decrease (inhibition),[7],128% (active)
same,viability decrease (inhibition),[8],97.5% (active)
same,remaining activity,[9],121% (inactive)
same,fold change,[10]; [18],0.969 (inactive)
same,fold change,[10]; [19],1.95
same,cell count,[10]; [20],7020
same,cell count,[10]; [21],7250
same,z-score,[11],-0.475 (inactive)
CC1(COc2ccc(CC3SC(=O)NC3=O)cc2)CCCCC1 (stereo not drawn),nuclear beta-catenin stimulation,[1]; at 10 µM,2.4% (inactive)
same,nuclear beta-catenin stimulation,"[1]; stimulation, at 2 µM",1.5%
same,insulin secretion stimulation,[2],1.9% (inactive)
same,viability decrease,[3],99% (active)
same,tube area decrease,[4],14% (inactive)
same,GLP1 secretion stimulation,[5],6.6% (inactive)
same,inhibition of viability,[6],101% (active)
same,viability decrease (inhibition),[7],146% (active)
same,viability decrease (inhibition),[8],105% (active)
same,remaining activity,[9],110% (inactive)
same,fold change,[10]; [18],0.913 (inactive) and 1.03 (inactive) and 0.948 (inactive)
same,fold change,[10]; [19],1.87 and 1.11 and 0.669
same,cell count,[10]; [20],5590 and 5930 and 7780
same,cell count,[10]; [21],6130 and 5780 and 8200
same,z-score,[11],-0.49 (inactive)
CS(=O)(=O)CCNCc1ccc(-c2ccc3ncnc(Nc4ccc(OCc5cccc(F)c5)c(Cl)c4)c3c2)o1,parasite load remaining,[12],44.4% (inactive)
same,viability,[12],101%
same,nuclear beta-catenin stimulation,[1]; at 10 µM,31.2% (inactive)
same,nuclear beta-catenin stimulation,"[1]; stimulation, at 2 µM",-0.2%
same,insulin secretion stimulation,[2],1.35% (inactive)
same,viability decrease,[3],106% (active)
same,tube area decrease,[4],110% (active)
same,GLP1 secretion stimulation,[5],2.8% (inactive)
same,inhibition of viability,[6],107% (active)
same,viability decrease (inhibition),[7],129% (active)
same,viability decrease (inhibition),[8],100% (active)
same,AC50,[13],18.6 µM (active)
same,AC50,[14],14.8 µM (active)
same,AC50,[15],16.6 µM (active)
same,fold change,[10]; [18],0.964 (inactive) and 0.914 (inactive)
same,fold change,[10]; [19],1.01 and 1.28
same,cell count,[10]; [20],3040 and 7890
same,cell count,[10]; [21],3150 and 8630
same,z-score,"[16]; MELAS cybrid survival, CellTiter-Glo 48 h, stronger effect = higher value",2.46 (active) and -0.221 (inactive)
same,z-score,"[16]; Rieske KO mouse fibroblast survival, CellTiter-Glo 72 h",0.803 and 1.5
same,viability,"[17]; at 0.000305 µM, OCI-C5x cells, with rucaparib 10 µM, 100% = cells with rucaparib alone",113% (inactive) and 103% (inactive)
same,viability,"[17]; at 0.000305 µM, OCI-C5x cells, without rucaparib",123% (inactive) and 111% (inactive)
same,viability,"[17]; at 0.000305 µM, OCI-P5x cells, with rucaparib 20 µM, 100% = cells with rucaparib alone",95.1% (active) and 93.3% (active)
same,viability,"[17]; at 0.000305 µM, OCI-P5x cells, without rucaparib",102% (inactive) and 98.6% (active)
same,viability,"[17]; at 0.00122 µM, OCI-C5x cells, with rucaparib 10 µM, 100% = cells with rucaparib alone",107% (inactive) and 123% (inactive)
same,viability,"[17]; at 0.00122 µM, OCI-C5x cells, without rucaparib",123% (inactive) and 115% (inactive)
same,viability,"[17]; at 0.00122 µM, OCI-P5x cells, with rucaparib 20 µM, 100% = cells with rucaparib alone",96.9% (active) and 99.7% (active)
same,viability,"[17]; at 0.00122 µM, OCI-P5x cells, without rucaparib",104% (inactive) and 107% (inactive)
same,viability,"[17]; at 0.00488 µM, OCI-C5x cells, with rucaparib 10 µM, 100% = cells with rucaparib alone",111% (inactive) and 106% (inactive)
same,viability,"[17]; at 0.00488 µM, OCI-C5x cells, without rucaparib",131% (inactive) and 122% (inactive)
same,viability,"[17]; at 0.00488 µM, OCI-P5x cells, with rucaparib 20 µM, 100% = cells with rucaparib alone",95.5% (active) and 98.8% (active)
same,viability,"[17]; at 0.00488 µM, OCI-P5x cells, without rucaparib",105% (inactive) and 108% (inactive)
same,viability,"[17]; at 0.0195 µM, OCI-C5x cells, with rucaparib 10 µM, 100% = cells with rucaparib alone",109% (inactive) and 107% (inactive)
same,viability,"[17]; at 0.0195 µM, OCI-C5x cells, without rucaparib",128% (inactive) and 109% (inactive)
same,viability,"[17]; at 0.0195 µM, OCI-P5x cells, with rucaparib 20 µM, 100% = cells with rucaparib alone",96.4% (active) and 103% (inactive)
same,viability,"[17]; at 0.0195 µM, OCI-P5x cells, without rucaparib",105% (inactive) and 111% (inactive)
same,viability,"[17]; at 0.0781 µM, OCI-C5x cells, with rucaparib 10 µM, 100% = cells with rucaparib alone",113% (inactive) and 110% (inactive)
same,viability,"[17]; at 0.0781 µM, OCI-C5x cells, without rucaparib",126% (inactive) and 113% (inactive)
same,viability,"[17]; at 0.0781 µM, OCI-P5x cells, with rucaparib 20 µM, 100% = cells with rucaparib alone",103% (inactive) and 104% (inactive)
same,viability,"[17]; at 0.0781 µM, OCI-P5x cells, without rucaparib",111% (inactive)
same,viability,"[17]; at 0.313 µM, OCI-C5x cells, with rucaparib 10 µM, 100% = cells with rucaparib alone",119% (inactive) and 112% (inactive)
same,viability,"[17]; at 0.313 µM, OCI-C5x cells, without rucaparib",134% (inactive) and 112% (inactive)
same,viability,"[17]; at 0.313 µM, OCI-P5x cells, with rucaparib 20 µM, 100% = cells with rucaparib alone",96.8% (active) and 98.2% (active)
same,viability,"[17]; at 0.313 µM, OCI-P5x cells, without rucaparib",115% (inactive) and 118% (inactive)
same,viability,"[17]; at 1.25 µM, OCI-C5x cells, with rucaparib 10 µM, 100% = cells with rucaparib alone",116% (inactive) and 91.4% (active)
same,viability,"[17]; at 1.25 µM, OCI-C5x cells, without rucaparib",126% (inactive)
same,viability,"[17]; at 1.25 µM, OCI-P5x cells, with rucaparib 20 µM, 100% = cells with rucaparib alone",101% (inactive) and 97.5% (active)
same,viability,"[17]; at 1.25 µM, OCI-P5x cells, without rucaparib",108% (inactive) and 114% (inactive)
same,viability,"[17]; at 5 µM, OCI-C5x cells, with rucaparib 10 µM, 100% = cells with rucaparib alone",100% (inactive) and 93.5% (active)
same,viability,"[17]; at 5 µM, OCI-C5x cells, without rucaparib",134% (inactive) and 128% (inactive)
same,viability,"[17]; at 5 µM, OCI-P5x cells, with rucaparib 20 µM, 100% = cells with rucaparib alone",95.6% (active) and 97.1% (active)
same,viability,"[17]; at 5 µM, OCI-P5x cells, without rucaparib",106% (inactive) and 118% (inactive)
same,z-score,[11],-0.555 (inactive)

# Source: PubChem BioAssay
